# Source: the supplement of paper PMC6555819
# Columns and labels:
# Assay in all cases: PBM binding z-score (relative to random genomic background probes); higher = stronger binding; sequences stand for … in GC…GCGATTGACAGCGTAGAATGAAGG
# [1] = tested on: PPARg:RXRa DBDmut IVT, anti-RXR (DBD mutation: RXRa K156A/R161A, NR concentration 270 nM, RXRa partner concentration 90 nM)
# How it was run: (§1)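 Custom Agilent 4×180K protein-binding microarrays carried double-stranded probes. Their 34-nt variable regions held direct-repeat seeds, single-nucleotide variants, half-site ablations and random human genomic background sequences. Arrays were incubated 1 h with ligand-free nuclear receptor dimers in PBS pH 7.4, 2% milk, 0.02% Triton X-100, 1 mM DTT, 0.2 mg/mL BSA and 0.4 mg/ml salmon testes DNA. Antibodies against each partner (one per run) detected binding, and scanned fluorescence was regression-normalized. Binding z-scores use random background probes as reference.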
# [2] = tested on: PPARg:RXRa IVT, anti-PPARg (NR concentration 270 nM, RXRa partner concentration 90 nM)
# How it was run: as §1
# [3] = tested on: PPARg DBDmut:RXRa IVT, anti-PPARg (DBD mutation: PPARg1 K132A/R137A, NR concentration 270 nM, RXRa partner concentration 90 nM)
# How it was run: as §1
# [4] = tested on: PPARg DBDmut IVT, anti-PPARg (DBD mutation: PPARg1 K132A/R137A, NR concentration 270 nM)
# How it was run: as §1
# [5] = tested on: PPARg homodimer (NR concentration 180 nM)
# How it was run: as §1
# [6] = tested on: PXR:RXRa (NR concentration 270 nM, RXRa partner concentration 90 nM)
# How it was run: as §1
# [7] = tested on: PXR homodimer (NR concentration 270 nM)
# How it was run: as §1
# [8] = tested on: RARa:RXR (NR concentration 270 nM, RXRa partner concentration 90 nM)
# How it was run: as §1
# [9] = tested on: RARa homodimer (NR concentration 270 nM)
# How it was run: as §1
# [10] = tested on: RARb:RXRa (NR concentration 270 nM, RXRa partner concentration 90 nM)
# How it was run: as §1
# [11] = tested on: RARb homodimer (NR concentration 270 nM)
# How it was run: as §1
# [12] = tested on: RARg:RXRa (NR concentration 270 nM, RXRa partner concentration 90 nM)
# How it was run: as §1
# [13] = tested on: RARg homodimer (NR concentration 270 nM)
# How it was run: as §1
# [14] = tested on: RXRa DBDmut IVT, anti-RXR (DBD mutation: RXRa K156A/R161A, NR concentration 90 nM)
# How it was run: as §1
# [15] = tested on: RXRa homodimer (NR concentration 180 nM)
# How it was run: as §1
# [16] = tested on: THRa:RXRa (NR concentration 90 nM, RXRa partner concentration 90 nM)
# How it was run: as §1
# [17] = tested on: THRa homodimer (NR concentration 90 nM)
# How it was run: as §1
# [18] = tested on: VDR:RXRa (NR concentration 270 nM, RXRa partner concentration 90 nM)
# How it was run: as §1
# [19] = tested on: VDR homodimer (NR concentration 270 nM)
# How it was run: as §1
Sequence,PBM binding z-score [1],PBM binding z-score [2],PBM binding z-score [3],PBM binding z-score [4],PBM binding z-score [5],PBM binding z-score [6],PBM binding z-score [7],PBM binding z-score [8],PBM binding z-score [9],PBM binding z-score [10],PBM binding z-score [11],PBM binding z-score [12],PBM binding z-score [13],PBM binding z-score [14],PBM binding z-score [15],PBM binding z-score [16],PBM binding z-score [17],PBM binding z-score [18],PBM binding z-score [19]
CCTGCTAGGTCAATGGACAGCTAAAGCAGCTCGC,3.92,3.11,-0.347,-0.89,0.928,0.497,-0.327,1.2,-0.377,3.75,2.51,3.34,4.17,1.5,1.8,1.95,0.0455,0.586,0.153
CGTCCAAGGTCAGAGAGGTCAGAGAATGCCGAGT,2.84,3.53,0.0352,-0.116,4.06,6.31,11.8,5.66,1.75,5.18,5.37,6.29,7.09,3.52,6.16,4.53,2.72,7.59,5.54
CAAACTAGGGCACGAAAGGTCAAAGTCGAATGAC,7.59,8.38,2.22,0.682,2.46,5.93,1.28,6.53,1.46,4.98,5.2,6.2,5.83,1.44,6.29,4.84,0.977,5.32,1.87
TCTATTATTTGATTAGGGCAACCGAAACAGCGGA,2.19,1.39,2.04,2.12,2.2,0.756,2.04,1.17,3.39,0.93,0.742,0.671,0.596,1.27,0.751,0.898,1.07,0.857,1.47
CGTCCAAGCTCAAGGTCAGTGAAAGAGACTCGAA,-0.0335,0.547,-0.701,-0.496,1.59,1.51,0.437,1.86,0.0805,3.43,3.16,2.55,3.24,0.755,1.81,2.87,1.83,1.18,1.18
GATACAGGGTCAAGGCCAGTGTACGCGTATTGAT,2.53,3.95,0.493,-0.124,2.17,3.97,0.209,4.47,0.237,4.41,3.55,5.61,5.38,2.22,6.4,3.55,1.08,4.28,2.13
AATACAGGGTCATCGTAGCCCAGAGTACGCACAG,3.35,5.25,2.19,2.43,2.47,4.07,0.552,4.59,0.855,4.29,3.25,5.57,4.42,3.46,6.57,3.69,1.34,4.83,3.87
TTAGCAAGGTGAAGGTCGTTGATCCCTCTGTAGA,0.732,2.79,-0.57,-0.963,0.358,1.19,-0.023,1.51,-0.525,2.03,1.68,1.09,1.04,-0.172,1.53,2.03,0.432,0.964,0.356
ATCACTAGGTAAGACTCAGTTCAGTGAAGAACGC,3.04,2.02,0.271,1.07,0.437,0.891,0.972,0.026,1.03,0.143,0.405,0.282,0.333,0.204,-0.0584,0.526,0.536,0.53,1.28
CAAACTAGGTCATCGGAAGGTCAAAGTCCGCATG,7.98,8.45,2.01,2.98,5.96,5.37,1.97,6.84,1.67,4.97,5.46,8.08,6.47,2.25,5.58,4.2,2.3,5.72,3.67
ATATGTATGTTAAGGGTCATTCAGGTTGGTTCGC,3.13,4.91,2.02,1.65,2.83,4.73,2.03,4.22,1.18,3.31,3.82,3.82,2.66,2.29,4.3,3.36,1.54,5.25,3.48
ACTTACGGGTCAACGAGGCTATAGCACGCGTATA,3.07,3.98,0.121,1.38,1.92,3.59,0.421,4.16,0.515,4.01,3.07,5.01,4.51,2.15,5.06,3.35,0.239,6.74,1.55
CTCGAAAGGTCGTGCTCAGGAGAGTATACCAAAC,0.885,1.49,0.0921,0.34,0.909,2.6,0.45,3.47,0.362,3.87,2.52,4.36,4.09,1.88,5.03,2.64,0.423,2.92,1.36
AGAAGGAGGTTAAGATCAGGGAAACAGAATACAT,1.24,1.78,1.73,0.272,2.06,1.5,1.36,1.51,1.44,1.85,1.51,1.73,1.36,0.0542,1.96,1.94,0.811,0.978,0.91
ACGAGTTGGTCAGCTGAGGTCACACACAATTCGG,0.74,1.98,-0.0405,0.48,2.66,5.43,2.1,4.82,0.588,3.59,4.17,4.17,4.27,1.82,4,4.77,4.97,4.62,4.4
AGTCTAAGTTCATCTAGGTAACGTAAGATATGCT,0.694,2.11,1.22,1.39,1.48,4.78,8.13,2.24,0.123,3.55,2.48,3.58,4.02,4.94,2.6,2.9,0.767,4.65,5.9
